Here are results for nine compounds from PubChem BioAssay (NCI).

Among the test systems are SR leukemia; RPMI-8226 leukemia; OVCAR-8 ovarian; OVCAR-5 ovarian; OVCAR-4 ovarian; SK-OV-3 ovarian; IGROV1 ovarian; OVCAR-3 ovarian; HS 578T breast; NCI/ADR-RES ovarian; T-47D breast; BT-549 breast; MDA-MB-435 melanoma; SW-620 colon; MCF7 breast; HCT-116 colon; HCC-2998 colon; KM12 colon.
What all share (test): NCI-60 one-dose screen, 48 h (100 = growth as untreated, 0 = no growth, -100 = all killed)
What all share (conditions): 10 µM unless noted

Structures are written as SMILES. Several values for one entry are separate records, joined by “and”; a condition that tells them apart may be missing. Identical values can stand only once. About 83,000 compounds went through this panel and 20% of them were active in at least one assay; those are over-represented in the sample as a whole.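 Plates (96-well) were seeded with cells, treated with compound at one concentration, and incubated for 48 hours before percent growth was determined.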 Activity calls are given as the source filed them. The calls were made as follows: active = growth percent below 10; inactive = the rest.

For `O=[N+]([O-])c1ccccc1/C=N\Nc1ccccc1`, the growth in the assay on SR leukemia is 98.5% (inactive) and 51.8% (inactive); in the assay on RPMI-8226 leukemia, 77.5% (inactive) and 95.6% (inactive); in the assay with OVCAR-8 ovarian it was 91.1% (inactive) and 89.9% (inactive); with OVCAR-5 ovarian, 91.1% (inactive) and 89.2% (inactive); with OVCAR-4 ovarian, 82.2% (inactive) and 86.3% (inactive); with SK-OV-3 ovarian, 90.6% (inactive) and 93.7% (inactive). Besides, the growth is 74.4% (inactive) and 59.1% (inactive) in the assay with IGROV1 ovarian; 94.5% (inactive) and 92.7% (inactive) in the assay with OVCAR-3 ovarian; 90.3% (inactive) and 118% (inactive) in the assay on HS 578T breast; 73.3% (inactive) and 75.6% (inactive) in the assay with NCI/ADR-RES ovarian; 48.2% (inactive) and 57.9% (inactive) with T-47D breast; 91.1% (inactive) and 97.8% (inactive) in the assay with BT-549 breast. The growth with MDA-MB-435 melanoma was 88.8% (inactive) and 83.6% (inactive); with SW-620 colon, 95% (inactive) and 93.3% (inactive); in the assay on MCF7 breast, 66.3% (inactive) and 69.4% (inactive); with HCT-116 colon it was 79.2% (inactive) and 84.5% (inactive); with HCC-2998 colon it was 88.6% (inactive) and 91.5% (inactive); with KM12 colon, 40.6% (inactive) and 36.1% (inactive).

Take `CN(C)c1ccc2nc3ccc(N)cc3[n+](-c3ccccc3)c2c1`: the growth was 18.6% (inactive) and 11% (inactive) in the assay with SR leukemia; 8.36% (active) and 13.7% (inactive) with RPMI-8226 leukemia; 19.4% (inactive) and -16.6% (active) in the assay with OVCAR-8 ovarian; 87.1% (inactive) and -46.4% (active) in the assay on OVCAR-5 ovarian; 29.2% (inactive) and 1.54% (active) with OVCAR-4 ovarian; 74.1% (inactive) and 30.9% (inactive) in the assay with SK-OV-3 ovarian. Moreover, the growth in the assay with IGROV1 ovarian is 12.8% (inactive) and 13.7% (inactive); with OVCAR-3 ovarian, 23.5% (inactive) and -18.1% (active); in the assay on HS 578T breast, 31.7% (inactive) and 23.4% (inactive); in the assay with NCI/ADR-RES ovarian it was 92% (inactive) and 26% (inactive); in the assay with T-47D breast, -15.1% (active) and 0.414% (active); in the assay with BT-549 breast it was 27.5% (inactive). Also, the growth in the assay with MDA-MB-435 melanoma was 4.97% (active) and -49.2% (active); in the assay on SW-620 colon, 20.8% (inactive) and -13.9% (active); in the assay with MCF7 breast, 3.88% (active) and -17.2% (active); in the assay with HCC-2998 colon it was 14.6% (inactive) and 51.9% (inactive); in the assay with KM12 colon, 15.7% (inactive) and 24.2% (inactive).

Regarding `CCN(CC)CCOc1ccc(/C=N/Nc2nc3c([nH]2)c(=O)n(C)c(=O)n3C)cc1`, the growth in the assay with SR leukemia is 102% (inactive) and 96.8% (inactive); in the assay on RPMI-8226 leukemia, 90.7% (inactive) and 108% (inactive); in the assay on OVCAR-8 ovarian, 107% (inactive) and 104% (inactive); in the assay on OVCAR-5 ovarian, 117% (inactive) and 89.7% (inactive); in the assay with OVCAR-4 ovarian it was 107% (inactive) and 105% (inactive); in the assay with SK-OV-3 ovarian it was 106% (inactive) and 107% (inactive). Further, the growth is 110% (inactive) and 91.2% (inactive) in the assay with IGROV1 ovarian; 114% (inactive) and 94.8% (inactive) with OVCAR-3 ovarian; 106% (inactive) and 105% (inactive) in the assay with HS 578T breast; 118% (inactive) and 106% (inactive) with NCI/ADR-RES ovarian; 89.7% (inactive) and 96.3% (inactive) in the assay on T-47D breast; 105% (inactive) and 96.1% (inactive) with BT-549 breast. Moreover, the growth was 104% (inactive) and 105% (inactive) with MDA-MB-435 melanoma; 108% (inactive) and 104% (inactive) in the assay with SW-620 colon; 81.5% (inactive) and 74.6% (inactive) with MCF7 breast; 102% (inactive) and 111% (inactive) in the assay on HCC-2998 colon; 109% (inactive) and 106% (inactive) in the assay with KM12 colon.

For `Cc1cc(O)c(C(C)C)cc1N`, the growth was 97.1% (inactive) and 115% (inactive) in the assay on SR leukemia; 84.3% (inactive) and 92.6% (inactive) with RPMI-8226 leukemia; 99.3% (inactive) and 106% (inactive) in the assay on OVCAR-8 ovarian; 101% (inactive) and 103% (inactive) in the assay on OVCAR-5 ovarian; 84.5% (inactive) in the assay with OVCAR-4 ovarian; 100% (inactive) with SK-OV-3 ovarian. For the same compound, the growth was 103% (inactive) and 114% (inactive) in the assay with IGROV1 ovarian; 76.6% (inactive) and 116% (inactive) in the assay with OVCAR-3 ovarian; 120% (inactive) and 99.7% (inactive) with HS 578T breast; 102% (inactive) and 98.8% (inactive) with NCI/ADR-RES ovarian; 16.1% (inactive) and 71.8% (inactive) with T-47D breast; 109% (inactive) and 98.1% (inactive) with BT-549 breast. Besides, the growth with SW-620 colon is 109% (inactive) and 102% (inactive); in the assay with MCF7 breast, 94.3% (inactive) and 92.7% (inactive); with HCT-116 colon, 87.2% (inactive) and 104% (inactive); with HCC-2998 colon, 105% (inactive) and 94.2% (inactive); with KM12 colon, 110% (inactive) and 114% (inactive).

For the compound `CC1=C[C@H]2c3c(c(O)c(O)c4oc5cc(O)cc(O)c5c(=O)c34)[C@H](c3cc(O)c(O)c4oc5cc(O)cc(O)c5c(=O)c34)[C@H]2C(C)(C)C1`, the growth is 1.73% (active) and 3.96% (active) in the assay on SR leukemia; 4.38% (active) and -30.3% (active) in the assay with RPMI-8226 leukemia; 4.35% (active) and 4.94% (active) in the assay with OVCAR-8 ovarian; 11% (inactive) and 12.4% (inactive) in the assay with OVCAR-5 ovarian; 20.7% (inactive) and 7.19% (active) in the assay on OVCAR-4 ovarian; -1.03% (active) with SK-OV-3 ovarian. For the same compound, the growth was 14.1% (inactive) and -13.1% (active) with IGROV1 ovarian; -5.67% (active) and -43.9% (active) in the assay on OVCAR-3 ovarian; 3.36% (active) and -17.1% (active) in the assay with HS 578T breast; 55.8% (inactive) and 23.7% (inactive) in the assay on NCI/ADR-RES ovarian; -1.57% (active) in the assay on T-47D breast; 7.04% (active) and -11.3% (active) with BT-549 breast. The growth was -69.8% (active) and -76.7% (active) with MDA-MB-435 melanoma; -37.8% (active) and -80.9% (active) in the assay with SW-620 colon; -61.9% (active) and -52.5% (active) in the assay on HCT-116 colon; 14.3% (inactive) and -61% (active) with HCC-2998 colon; -27% (active) and -71.5% (active) in the assay on KM12 colon.

Consider `C1CCCCNCCC1`, for which the growth was 110% (inactive) with SR leukemia; 99.5% (inactive) in the assay with RPMI-8226 leukemia; 110% (inactive) in the assay with OVCAR-8 ovarian; 106% (inactive) with OVCAR-5 ovarian; 109% (inactive) in the assay with OVCAR-4 ovarian; 117% (inactive) in the assay on SK-OV-3 ovarian. Besides, the growth in the assay with IGROV1 ovarian is 140% (inactive); with OVCAR-3 ovarian it was 112% (inactive); in the assay on HS 578T breast, 110% (inactive); in the assay on NCI/ADR-RES ovarian, 127% (inactive); in the assay with T-47D breast, 101% (inactive); with BT-549 breast, 114% (inactive). For the same compound, the growth in the assay on MDA-MB-435 melanoma is 94.6% (inactive); with MCF7 breast, 101% (inactive); in the assay on HCT-116 colon it was 107% (inactive); in the assay on HCC-2998 colon, 112% (inactive); with KM12 colon, 115% (inactive).

As to `COc1c(/C(C)=N/N=c2sc(C(C)=O)nn2-c2ccc(Cl)cc2)c(Oc2ccccc2)c(OC)c2occc12`, the growth was 107% (inactive) and 104% (inactive) in the assay on SR leukemia; 107% (inactive) and 96.3% (inactive) with RPMI-8226 leukemia; 102% (inactive) in the assay on OVCAR-8 ovarian; 104% (inactive) and 97.7% (inactive) in the assay with OVCAR-5 ovarian; 102% (inactive) and 97.9% (inactive) in the assay on OVCAR-4 ovarian; 137% (inactive) and 107% (inactive) in the assay with SK-OV-3 ovarian. The growth with IGROV1 ovarian was 102% (inactive) and 94.5% (inactive); with OVCAR-3 ovarian, 102% (inactive); with HS 578T breast it was 103% (inactive); with NCI/ADR-RES ovarian, 96.5% (inactive) and 99.7% (inactive); in the assay with T-47D breast, 98.7% (inactive) and 76.5% (inactive); with BT-549 breast, 115% (inactive) and 103% (inactive). The growth with MDA-MB-435 melanoma was 103% (inactive) and 104% (inactive); in the assay on SW-620 colon it was 102% (inactive) and 92.8% (inactive); in the assay with MCF7 breast it was 99.9% (inactive) and 88.3% (inactive); in the assay on HCC-2998 colon, 107% (inactive) and 110% (inactive); with KM12 colon, 93.7% (inactive) and 96.5% (inactive).

In the case of `COC(=O)c1nc(N)nc(C(=O)OC)c1C(=O)c1ccc(OC)cc1`, the growth in the assay on SR leukemia is 90.2% (inactive) and 22.8% (inactive); with RPMI-8226 leukemia it was 107% (inactive) and 32.6% (inactive); with OVCAR-8 ovarian, 105% (inactive) and 55.1% (inactive); with OVCAR-5 ovarian it was 121% (inactive) and 87.5% (inactive); in the assay on OVCAR-4 ovarian it was 105% (inactive) and 37.6% (inactive); with SK-OV-3 ovarian, 106% (inactive) and 83.3% (inactive). Also, the growth was 106% (inactive) and 66.6% (inactive) in the assay with IGROV1 ovarian; 117% (inactive) and 70.1% (inactive) in the assay with OVCAR-3 ovarian; 105% (inactive) and 81.2% (inactive) in the assay on HS 578T breast; 105% (inactive) and 37.4% (inactive) with NCI/ADR-RES ovarian; 101% (inactive) and 35.5% (inactive) with T-47D breast; 144% (inactive) and 77.1% (inactive) with BT-549 breast. For the same compound, the growth was 113% (inactive) and 61.9% (inactive) with SW-620 colon; 96% (inactive) and 41.9% (inactive) in the assay with MCF7 breast; 108% (inactive) and 38.1% (inactive) in the assay with HCT-116 colon; 108% (inactive) and 79.3% (inactive) in the assay with HCC-2998 colon; 107% (inactive) and 53.7% (inactive) in the assay with KM12 colon.

Turning to `C#CCN(C)Cc1ccccc1`, the growth in the assay with SR leukemia was 108% (inactive) and 101% (inactive); in the assay with RPMI-8226 leukemia, 98.2% (inactive) and 107% (inactive); in the assay on OVCAR-8 ovarian, 101% (inactive) and 98% (inactive); in the assay on OVCAR-5 ovarian it was 116% (inactive); with OVCAR-4 ovarian, 112% (inactive) and 114% (inactive); in the assay on SK-OV-3 ovarian, 104% (inactive) and 103% (inactive). The growth with IGROV1 ovarian was 103% (inactive) and 120% (inactive); in the assay on OVCAR-3 ovarian, 111% (inactive) and 104% (inactive); in the assay with HS 578T breast, 119% (inactive) and 96.1% (inactive); in the assay on NCI/ADR-RES ovarian, 101% (inactive) and 102% (inactive); with T-47D breast, 96.9% (inactive) and 99.3% (inactive); in the assay on BT-549 breast, 94.6% (inactive) and 141% (inactive). In addition, the growth in the assay on MDA-MB-435 melanoma is 107% (inactive) and 98.3% (inactive); in the assay with SW-620 colon it was 104% (inactive) and 103% (inactive); in the assay with MCF7 breast, 118% (inactive) and 95.9% (inactive); in the assay with HCT-116 colon, 99.6% (inactive) and 86.9% (inactive); in the assay on KM12 colon it was 109% (inactive) and 102% (inactive).
